Compounds without any hit were thinned out: in the full panel of roughly 83,000, 20% have a hit.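 48-hour exposure, single concentration, 96-well plates; percent growth endpoint where 0 means no net growth. Active: below 10.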 Values without a mark were called inactive. Calls of active or inactive are those of the source.

The experiment concerns HL-60(TB) leukemia. Briefly: NCI-60 one-dose screen, 48 h (100 = growth as untreated, 0 = no growth, -100 = all killed). Particulars: 10 µM unless noted.
`Cn1ncc2ncc(-c3ccc4ncc(C#N)c(N5CCc6cc(F)c(Cl)cc65)c4c3)cc21`: the growth is 26.7%.
For `O=C(CN1CCN(c2cc(=O)n(-c3ccccc3)c3ccccc23)CC1)Nc1ccc(F)cc1` the value was 47.7%.
For `CC(=O)Nc1cc(F)cc(-c2ccc3[nH]cc(-c4ccccc4)c3n2)c1` the value was 7.81% (active); for `COc1cccc(-c2nn(-c3ccccc3)cc2-c2ccnc(N3CCN(C(=O)c4ccccc4)CC3)c2)c1`, 34.8%.
For `COc1ccc(/C=N/NC2=NC3C(S2)N(C)C(=O)N3C)cc1` (stereo not drawn) the value was -28.8% (active).
`NC1C2CCC1CN(c1cnc(C(=O)Nc3cc(F)cc4cccnc34)cn1)C2` (stereo not drawn): the growth was 9.98% (active).
To `Cc1csc(/N=C(N)/N=C(\N)c2cccc(Br)c2)n1` belongs 91.3%; to `O=C(NNc1nc2cc(F)ccc2n2c(CN3CCCC3)ccc12)c1cnccn1`, -30.9% (active).
Regarding `O=C(Nc1ccc(Cl)c(C(F)(F)F)c1)Nc1ccc2oc(=O)ccc2c1`, the growth is 26%.
For `O=C1CSC(c2cn(-c3ccccc3)nc2-c2ccc(Cl)cc2)N1c1ccccc1` (stereo not drawn) the value was 117%.
For `CN(C)CCn1c2ccc(N)cc2c2nc3ccccc3nc21` the value was 12%; for `CC(=O)Oc1ccccc1C(=O)Nc1ccc(C(=O)/C=C/c2ccncc2)cc1`, 7.33% (active); for `CN(C)CCN(C)c1ccc2ncc(C#Cc3cncc(C(=O)Nc4ccc(CN5CCN(C)CC5)c(C(F)(F)F)c4)c3)n2n1`, 36.5%.
For `COc1ccc(NCc2cn(-c3ccc(C(=O)O)cc3)nc2-c2cc(C(F)(F)F)cc(C(F)(F)F)c2)cc1` the value was 90.6%.
Turning to `COc1cc(NC2=C(Cl)C(=O)c3nc(C)ccc3C2=O)cc(OC)c1`, the growth is -13.4% (active).
In the case of `CCOC(=O)c1c(NC(=O)c2ccccc2C(F)(F)F)sc2c1CCC(=O)C2`, the growth was 33.4%.
For `Cc1cccc2c3c(sc12)C(c1ccc(F)cc1)C(C#N)=C(/N=C/c1ccc(Cl)cc1)O3` (stereo not drawn) the value was 2.41% (active).
To `CC(=O)NC(C)(C)C(=O)N[C@@H](C)C(=O)NC(C)(C)C(=O)N[C@@H](C)C(=O)NC(C)(C)C(=O)N[C@@H](C)C(=O)N[C@@H](CCC(N)=O)C(=O)NC(C)(C)C(=O)N[C@H](C(=O)NC(C)(C)C(=O)NCC(=O)N[C@@H](CC(C)C)C(=O)NC(C)(C)C(=O)N1CCC[C@H]1C(=O)N[C@H](C(=O)NC(C)(C)C(=O)NC(C)(C)C(=O)N[C@@H](CCC(N)=O)C(=O)N[C@@H](CCC(N)=O)C(=O)N[C@H](CO)CC1CCCCC1)C(C)C)C(C)C` belongs 10.3% [5 µM].
Take `Cc1ccc([C@H]2c3[nH]c4ccccc4c3C[C@H]3C(=O)N(CCCCCCC(=O)NO)CC(=O)N23)s1`: the growth was 50.1%.
For `COc1cc2cc(Oc3ccc(NC(=O)Nc4cccc(C(F)(F)F)c4)cc3)c(C)nc2cc1OCCN(C)C` the value was 133%; for `N/C(=N\C(N)=N\c1nc2ccccc2s1)c1ccc(C(F)(F)F)cc1`, 53.6%; for `CCN(CC)S(=O)(=O)c1ccc(-c2nc(C(Cl)Cl)nc3cc(-c4ccc(F)cc4)nn23)cc1`, 4.64% (active).
Take `O=C(COc1ccc(/C=C2\SC(=O)NC2=O)cc1)Nc1ccc(C(=O)/C=C/c2cc3ccccc3nc2Cl)cc1`: the growth was 79.6%.
For `COc1ccc(/C=N/Nc2nc(N/N=C/c3ccc(OC)cc3O)nc(N3CCOCC3)n2)c(O)c1` the value was 30.9%; for `CC(Nc1ncnc2ccc(-c3cnc4cnccn34)cc12)c1ccccc1` (stereo not drawn), 52.4%.
To `CCOc1ccccc1NC1=C(Cl)C(=O)c2nc(C)ccc2C1=O` belongs -36.8% (active).
To `Cn1cc(-c2cc(N)n3nc(-c4cn(C)c5ccc(Cl)cc45)cc3n2)c2cc(Cl)ccc21` belongs 31.5%.
On to `CN1CCN(c2ccc(C(=O)Nc3cccc(-c4cn(-c5ccc(S(N)(=O)=O)cc5)nn4)c3)cc2C(F)(F)F)CC1`, for which the growth was 77%.

Source of the values: PubChem BioAssay (NCI).
